From ChEMBL document CHEMBL3988442, “University of Dundee, Small-Polar-MMV Screening Library” (2021) come the findings set out here.

Out of some 48,000 compounds screened, about 13,000 (27%) showed an effect of 50% or more. The list shows a part of the results.

The subject of this assay is Wolbachia pipientis. Put plainly: Anti-Wolbachia Cell-Based Screen. The format is functional. Also noted: scale not given: in the data most compounds retested in dose-response had high values. The note with it: 5 µM.
As for `Cc1noc(-c2ccnc(N3CCC(N4CCCC4)CC3)c2)n1`, the “Percent Effect” value is on record as -2.845%.
Take `CC(C)Oc1ncc(C(=O)N2CCC(NC(=O)C3CC3)CC2)cc1Cl`: the “Percent Effect” value is listed as -2.3%.
Regarding `Cc1ccccc1CN1CC[C@H](c2nnc(-c3cncn3C)o2)C1`, the “Percent Effect” value is on record as 0.6101%.
`Cc1ccc(CNC(=O)CN(C)CC2CCN(CCO)CC2)s1`: the “Percent Effect” value is recorded as -11.99%.
The value for `CC(C)c1nnc2n1CCN(C(=O)CN1Cc3ccccc3C1=O)C2` was -9.252%; that for `O=C(O)C(F)(F)F.O=C1COC2(COCCN(Cc3ccsc3)C2)CN1c1ccc(F)cc1` (stereo not drawn) was 3.467%.
As for `COc1ccc(CN(C(=O)C(C)C)c2cnn(C)c2)c(OC)c1`, the “Percent Effect” value is -18.73%.
For `Cc1noc(C)c1CN1CC2(CCN(C(=O)c3ccc[nH]3)C2)CC1=O` (stereo not drawn), the “Percent Effect” value is -7.535%.
With `CS(=O)(=O)N1CCN(C(=O)c2cccc(Cl)c2)CC2(CNC(=O)C2)C1` (stereo not drawn), the “Percent Effect” value was 2.79%.
Under `Cc1nc2c(c(N(C)C)n1)CCN(C(=O)CN1CCC(O)CC1)C2` stands -29.43%.
The value for `Cc1ccc(C(=O)N2CCSCC2)cc1NC(=O)NCC1CCC1` was -32.66%; that for `COc1ccccc1OC1CCN(Cc2cnc(N(C)C)nc2)CC1` was -4.548%; that for `CNC(=O)C1Cn2ccnc2C2(CCN(C(=O)c3ccoc3C)CC2)O1.O=C(O)C(F)(F)F` (stereo not drawn) was 5.988%.
Consider `Cc1nccn1-c1ccc(CNC(=O)c2ccc([S+](C)[O-])cc2)cn1` (stereo not drawn), for which the “Percent Effect” value is listed as 4.955%.
Regarding `Cn1cc(C(=O)CC2CCCN2C(=O)c2c[nH]c3ccccc23)cn1` (stereo not drawn), the “Percent Effect” value was 107.8%.
Under `COc1ccc(Nc2nc3c(C)nn(C)c3c(=O)n2C)c(OC)c1` stands -1.628%.
Under `CC(C)C(c1cccnc1)N(C)C(=O)Cc1ccc(O)cc1` (stereo not drawn) stands -17.69%; under `CS(=O)(=O)NC1CCN(C(=O)CCC2CCCO2)CC1` (stereo not drawn), 10.42%; under `Cc1nc(O)cc(CCNC(=O)c2ccc(CN3CCCCC3)cc2)n1`, 2.411%.
`OCCN1CCN(Cc2coc(-c3ccccc3Cl)n2)CC1`: the “Percent Effect” value is given as 6.785%.
The value for `O=C(c1cn(-c2cc(N3CCSCC3)ncn2)cn1)N1CCOCC1` was 2.163%; that for `CNC(=O)N1CCOCC1c1c(C)nn(C)c1C` (stereo not drawn) was -10.34%; that for `O=C(C1CCC1)N1CC[C@@H]2CN(Cc3cccnc3)S(=O)(=O)[C@@H]2CC1` was 102.5%.
Under `CSc1cccc(CN(C)C(=O)CN2CCN(c3ncccn3)CC2)c1` stands -6.038%; under `Cc1nc(CCCNC(=O)Nc2ccc(F)cc2F)n[nH]1`, 105.4%.
Under `Cc1cc(C(=O)NC(C)C(=O)Nc2cc(F)ccc2C)nc(C)n1` (stereo not drawn) stands -4.486%; under `Cc1cc(N2CCc3c(nc(C(C)C)n3C)C2)nc(N)n1`, 12.43%.
As to `CNC(=O)C1Cc2ccccc2CN1CCCc1ccccc1` (stereo not drawn), the “Percent Effect” value was -8.054%.
The value for `COc1ccc(CCNC2CCCN(c3ccc(C)nn3)C2)cc1` (stereo not drawn) was -3.788%; that for `c1ccc(CSc2nnc(C3CC3)s2)nc1` was -7.286%.
`Cc1ccccc1C(=O)NCc1ccc(N2CCNC(=O)C2)c(F)c1`: the “Percent Effect” value is -11.32%.
Under `Cl.O=C(NC1CCCC1)C1(Cc2cc(C3CCOC3)no2)CCNCC1` (stereo not drawn) stands 131.3%; under `CN(C)S(=O)(=O)N1C[C@@H]2COC[C@]2(COc2ccccn2)C1.O=C(O)C(F)(F)F`, 82.39%; under `c1ccc2c(c1)CN(c1ncnc3c1CCNC3)CCO2`, -28.26%.
As to `CCn1cnnc1CNC(=O)c1cc(Cl)ccc1OC`, the “Percent Effect” value is 2.71%.
On to `Cc1ccc(C(CNC(=O)c2cc(CC(C)C)nn2C)N(C)C)cc1` (stereo not drawn), for which the “Percent Effect” value is listed as -5.66%.
The value for `O=C(C1CCOC1)N1CCN(CCn2cccn2)c2ncccc2C1.O=C(O)C(F)(F)F` (stereo not drawn) was 122%; that for `CC(c1ccon1)N(C)C(=O)C1CCN(CC(N)=O)CC1` (stereo not drawn) was -6.665%; that for `O=C(Nc1cnccn1)[C@@H]1CC[C@@H]2[C@@H](CCN2Cc2nccs2)O1.O=C(O)C(F)(F)F` was 114.9%.
Under `CC(C)(C)C(=O)NCCCc1nc2ccccc2[nH]1` stands 0.1098%; under `Cc1ccccc1C1CCN(CCn2cc(-c3nccn3C)nn2)C1` (stereo not drawn), -7.795%.
`Cc1noc(C)c1CNC(=O)N1CCN(CC2CC2)CC1`: the “Percent Effect” value is -3.03%.
As to `CCOCCCn1c(NC(=O)c2ccc(C)nc2)nc2ccccc21`, the “Percent Effect” value stood at 6.919%.
Under `Cc1cc(NC(=O)CN(CC(C)O)c2ccccc2)on1` (stereo not drawn) stands -1.303%; under `CO[C@@H]1CCN(c2nnc(C)s2)C[C@@H]1Cc1cccc(C)c1.O=C(O)C(F)(F)F`, 98.33%; under `CCN(C(=O)Nc1cccnc1OC)C1CC1`, -1.512%.
`O=C(O)c1cc(-c2cccs2)nc2c(Br)cnn12`: the “Percent Effect” value was determined as 100.3%.
Under `CC(C)(N)c1cn(C2CCN(c3ncccc3Cl)CC2)nn1` stands -9.362%.
`CC(C)N(C)S(=O)(=O)c1ccc2c(c1)CCN(C(=O)c1cscn1)C2`: the “Percent Effect” value turned out to be 99.31%.
As to `COCc1nc(N(C)C/C=C/c2ccccc2)c2cnn(C)c2n1`, the “Percent Effect” value is -13.22%.
Under `O=S(=O)(NCC1CCN(c2cnccn2)CC1)c1ccc(F)c(Cl)c1` stands 114.1%.
The value for `Cc1cn2c(n1)CCC(NC(=O)c1cc(Br)cn1C)C2` (stereo not drawn) was -1.001%.
`O=S(=O)(c1ccc(F)cc1)N1CCN(CCCn2ccnc2)CC1`: the “Percent Effect” value is 9.586%.
